About 83,000 compounds went through this panel and 20% of them were active in at least one assay; those are over-represented in the sample as a whole.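 Assay: single dose, 48 h. Readout: percent growth (0 = no net growth; negative = cell death). Active: <10.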 Values without a mark were called inactive. Calls of active or inactive are those of the source.
Tests used:
Assay in all cases: NCI-60 one-dose screen, 48 h (100 = growth as untreated, 0 = no growth, -100 = all killed)
Conditions in all cases: 10 µM unless noted
[1] = tested on: RPMI-8226 leukemia
[2] = tested on: OVCAR-8 ovarian
[3] = tested on: OVCAR-5 ovarian
[4] = tested on: OVCAR-4 ovarian
[5] = tested on: SK-OV-3 ovarian
[6] = tested on: IGROV1 ovarian
[7] = tested on: HS 578T breast
[8] = tested on: NCI/ADR-RES ovarian
[9] = tested on: T-47D breast
[10] = tested on: OVCAR-3 ovarian

Compound | growth [1] | growth [2] | growth [3] | growth [4] | growth [5] | growth [6] | growth [7] | growth [8] | growth [9] | growth [10]
COc1ccc(/C=C(/C(=O)N2CCN(Cc3ccccc3)CC2)c2cc(OC)c(OC)c(OC)c2)cc1O | 66.9% | 80.1% | 99.9% | 90.3% | 65.5% | 68.4% | 65.1% | 71.7% | 77.2% | –
O=C(CCc1nnc2sc(OCc3ccccc3)nn12)c1nc2ccc([N+](=O)[O-])cc2[nH]1 | 106% | 94.7% | 103% | – | 77.3% | 93.8% | 88.2% | 99% | 97.7% | 96.4%
CCOC(=O)c1c(C(F)(F)F)n([O-])c2ccc(Cl)cc2[n+]1=O | -69.8% (active) | -42.6% (active) | -27.8% (active) | -35.3% (active) | 66.6% | -30.3% (active) | 13.8% | 8.49% (active) | -53% (active) | –
COc1cccc(NC(=O)Nc2ccc(Oc3ncnc4[nH]c(C)c(C)c34)cc2)c1 | 72.4% | 77% | 129% | 99.2% | 107% | 52% | – | – | 95.2% | 103%
CCOC(=O)c1cnn(-c2nc(-c3ccc(F)cc3)c(C#N)c(N3CCOCC3)n2)c1N | 103% | 100% | 95% | 101% | 101% | 102% | – | 96.7% | 83.9% | –
COc1cc(NC(=O)COc2cc(C)nc3ccc(OC)cc23)cc(OC)c1 | 81.3% | 93.6% | 107% | 99% | 96.3% | 104% | 95.1% | 86.6% | 95.8% | –
CNS(=O)(=O)c1cccc(-c2ccc3c4c(n(C)c(=O)c3c2)-c2ccccc2C4=O)c1 | 30.5% | 43.9% | 95.2% | – | 71.8% | 60.8% | 94.5% | 70.7% | 47% | 82.6%
COC(=O)c1cc2c3c(cc(O)c2[nH]1)N(C(=O)C1Cc2cc(OC)c(OC)c(OC)c2N1)CC3CCl (centres undefined) | -13.2% (active) | -50.5% (active) | -61.1% (active) | – | -44.9% (active) | -10.6% (active) | 1.21% (active) | -34.6% (active) | -48.9% (active) | -83% (active)
O=C(Nc1ccc2ncnc(Nc3cccc(C(F)(F)F)c3)c2c1)c1cccs1 | 40.8% | 49.9% | 63.9% | – | 83.7% | 32.7% | – | 55.7% | 32.3% | 29.1%
CCCCCCCc1n(Cc2ccc3ccccc3c2)c2ccccc2[n+]1Cc1ccc2ccccc2c1 | -53% (active) | -69.8% (active) | -83.7% (active) | – | -91.7% (active) | -67.5% (active) | – | -35% (active) | -74.2% (active) | -86.7% (active)
COc1cc2nc3c(=O)n(CCN(C)C)cnn3c(=O)c2cc1OC | 121% | 111% | 99% | – | 104% | 100% | 92.8% | 98.3% | 112% | 103%
COc1ccc2c(c1)OC13Oc4cc(OC)ccc4C=C1CCCCC3=C2 | 97.8% | 92.5% | 104% | – | 80.8% | 99.3% | 99.4% | 96.9% | 67.6% | 108%
CCOC(=O)/C(=C/c1c(-c2ccccc2)[nH]c2ccccc12)C(=O)c1ccc(Cl)cc1 | -17.2% (active) | 59.8% | 95.8% | – | 81.6% | 98.5% | 63.4% | 45.4% | 24.9% | 38.5%
CC(C)(C)c1ccc2oc(=O)n(SC(Cl)(Cl)Cl)c2c1 | 102% | 111% | 105% | – | 102% | 111% | – | 100% | 93.4% | 106%
c1ccc(-c2n(Cc3ccc4ccccc4n3)cc[n+]2Cc2ccc3ccccc3n2)cc1 | 0.454% (active) | 33.6% | 70.5% | – | 48.9% | 33.9% | 60.4% | 105% | 9.75% (active) | 28.8%
C=CCn1c(CN2CCN(c3cc4c(cc3F)c(=O)c(C(=O)O)cn4C3CC3)CC2)n[nH]c1=S | – | 100% | 94% | 105% | 108% | 96.2% | 95% | 99.2% | 103% | 102%
CCOC(=O)c1c(C)nc2c(c1N)/C(=C/c1ccccn1)C(=O)N2Cc1ccccc1 | -25.8% (active) | -7.26% (active) | 64.1% | – | 65.9% | -10.6% (active) | 33.2% | -3.17% (active) | 9.22% (active) | -19% (active)
O=c1c2ccccc2n(CC(O)CN2CCCC2)c2c(Br)cccc12 (centres undefined) | 44.9% | 94.1% | 76.3% | – | 101% | 93.3% | 98.9% | -14.8% (active) | 93.4% | 106%
C#CCN1C(=O)c2ccccc2N(CC#C)C12CCN(Cc1cn(CC(=O)Nc3ccccc3C(N)=O)nn1)CC2 | 82.2% | 100% | 89.2% | – | 106% | 82.4% | 91.8% | 80.5% | 77% | 84.4%
O=C(CN1N=C(c2ccc(F)cc2)CCC1=O)Nc1nccs1 | 103% | 98.6% | 107% | – | 97.7% | 100% | 100% | 109% | 83.7% | 113%
CCc1ccc(OCc2ccccc2C(=O)Nc2ccc3nc(C)cc(N)c3c2)cc1 | -45.4% (active) | -60.7% (active) | -95.4% (active) | – | -97% (active) | -71.5% (active) | -42% (active) | -71.5% (active) | -60% (active) | -92.4% (active)
CC1CCCN(CCCCCOc2ccc3oc4ccccc4c(=O)c3c2)C1 (centres undefined) | 50.7% | 77.5% | 79.4% | – | 99.7% | 67.3% | 77.8% | 73.3% | 65.4% | 77.9%
C=C(C)[C@@H]1CC[C@]2(C(=O)OCCCC[P+](c3ccccc3)(c3ccccc3)c3ccccc3)CC[C@]3(C)[C@H](CC[C@@H]4[C@@]5(C)CC[C@H](OC(=O)C(Cl)Cl)C(C)(C)[C@@H]5CC[C@]43C)[C@@H]12 | -40% (active) | -1.54% (active) | -1.72% (active) | – | -5.89% (active) | -23.3% (active) | -0.621% (active) | – | -14.3% (active) | -42.7% (active)
C#Cc1ccccc1NC(=O)c1sc2nc3c(cc2c1N)CCCCC3 | 97.4% | 100% | 105% | – | 100% | 103% | 99.6% | 105% | 95% | 105%
CC(=O)Oc1ccc(O)cc1 | – | 90% | 115% | 105% | 110% | 107% | 105% | 91.6% | 118% | 111%
N#Cc1nc(-c2ccccc2)oc1S(=O)(=O)NCC(c1ccc(Cl)cc1)N1CCCCC1 (centres undefined) | 3.47% (active) | 71.3% | 102% | – | 113% | 44.2% | 102% | 91.1% | 65.1% | 61.9%
COc1ccc(/C=C/C(=O)/C=C(/C=C/c2ccc(OC)c(OC)c2)OB(F)F)cc1OC | -20.9% (active) | 5.06% (active) | 65.2% | – | 81.9% | 49.6% | 50.2% | 30.1% | 35.5% | –
Cc1[nH]c(N=Nc2ccccc2)nc1N=Nc1ccccc1 | -2.66% (active) | 14.7% | 18.8% | – | 39% | -22.8% (active) | – | 0.979% (active) | 30.5% | 33.2%
O=C(O)c1cn(C2CC2)c2cc(N3CCN(Cc4nnc(Nc5ccccc5)o4)CC3)c(F)cc2c1=O | 106% | 108% | 94% | – | 108% | 95.9% | 98% | – | 85.4% | 101%
C=C(C)[C@@H]1CC[C@]2(C(N)=O)CC[C@]3(C)[C@H](CC[C@@H]4[C@@]5(C)CCCNC(C)(C)[C@@H]5CC[C@]43C)[C@@H]12 | 13.5% | 82.1% | 82.9% | – | 87.5% | 84.2% | – | 84.6% | 55.9% | –
